KB-V1 MDR tox: kills drug-selected multidrug resistant KB-V1 cells; KB-V1 MDR cells viability, CellTiter-Glo, 72 h; 3.4% of 400,000 active; Potency, µM (series often up to 46.1 µM), usual class: cytotoxic; further: nearly all actives have a fitted effect of over 60% in size
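Luminescent ATP read-out (CellTiter-Glo, 10 min) measures survival of drug-selected KB-V1 MDR cells after 72 h, 37 degrees C compound exposure. Medium: phenol-red-free DMEM, 10% FBS. Values from fitted concentration-response curves.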
DT40 TDP1 CPT: DT40-hTDP1 cell growth loss with CPT | chicken DT40 Tdp1-/-;hTDP1 cells + 20 nM CPT, ATP luminescence, 48 h | Potency, µM (top dose mostly 46.2 µM), actives largely listed as inhibitors | 12% of 420,000 active | AID 686979; further: nearly all actives have a fitted effect of over 55% in size
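Cell growth measured by CellTiter-Glo luminescence after a minimum 48 h, 37 C compound exposure with 20 nM CPT in Tdp1-knockout DT40 cells stably expressing hTDP1, seeded 400/well; qHTS titration format.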
KB-3-1 tox: kills parental KB-3-1 adenocarcinoma cells | KB-3-1 viability, CellTiter-Glo ATP luminescence, 72 h | Potency, µM (top dose mostly 46.1 µM), hits mostly cytotoxic | 1.4% of 400,000 active; further: nearly all actives have a fitted effect of over 60% in size
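Parental KB-3-1 adenocarcinoma cells in phenol-red-free DMEM with 10% FBS were pin-treated with compounds at several concentrations, incubated 72 h at 37 °C, and viability read by CellTiter-Glo luminescence; concentration-effect curves were fitted after normalization.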
HT1080 IDH1KD tx: kills HT-1080 cells with IDH1 knockdown; AID 686971; 2% of 360,000 active; HT-1080 IDH1 knockdown viability, ATP luminescence, 48 h; Potency, µM (titrated, usually from 46.1 µM), actives largely listed as cytotoxic
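% activity derives from luminescence (CellTiter-Glo), normalised to DMSO and no-cell wells. HT-1080-IDH1KD cells, 750/well, had 48 h compound exposure at 37 °C.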
TDP1 cell noCPT: qHTS for Inhibitors of human tyrosyl-DNA phosphodiesterase 1 (TDP1): qHTS in cells in absence of CPT; DT40 Tdp1-/- hTDP1 cells, no CPT, ATP luminescence, 48 h; Potency, µM (series often up to 46.2 µM), hits mostly inhibitors; 15% of 420,000 active; further: nearly all actives have a fitted effect of over 55% in size
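Luminescent ATP content (CellTiter-Glo) served as the growth readout. Knockout chicken DT40 cells expressing human TDP1 were exposed to compounds without camptothecin for a minimum 48 hr at 37 °C.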
HT1080NT lethal: kills 2HG-producing HT-1080-NT fibrosarcoma cells; HT-1080-NT fibrosarcoma viability, CellTiter-Glo ATP luminescence, 48 h; Potency, µM (titrated, usually from 46.1 µM), actives largely listed as cytotoxic; 1.6% of 360,000 active;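 further: NT is the 2HG producing partner of a matched IDH1 knockdown line; nearly all actives have a fitted effect of over 55% in size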
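HT-1080-NT fibrosarcoma cells (2HG-overproducing), 750 cells/well in RPMI with 5% FBS, dosed after 2 h and incubated 48 h at 37C. CellTiter-Glo luminescence normalized to DMSO and no-cell wells; concentration-response curves fitted and classed.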
Numbers stand for hits; - = inactive; ? = inconclusive; . = not tested or not shown. The list is not random: actives were taken first. Their share in the collection is about 19%. The call rests on the fitted dose curve; in most records, active means well fitted curve in the direction sought with a large enough effect; inconclusive means small, poorly fitted or top-dose-only effect, or another doubt; inactive means no such curve, though single readings can be large; an effect the other way counts as inactive or inconclusive.

SMILES	KB-V1 MDR tox	DT40 TDP1 CPT	KB-3-1 tox	HT1080 IDH1KD tx	TDP1 cell noCPT	HT1080NT lethal
CCOC(=O)c1ccc(NC(=O)c2nc(S(=O)(=O)Cc3ccccc3)ncc2Cl)cc1	?	0.46µM	21µM	2.9µM	1.3µM	5.8µM
COc1cccc(C=NNc2nc3ccccc3s2)c1OC	?	-	-	-	?	?
O[C@@H]1CN(Cc2cccs2)[C@@H](c2ccc(Cl)cc2)C[C@H]1n1cc(-c2ccc(F)cc2)nn1	?	?	-	-	23.1µM	?
COc1ccc(C(C)=O)cc1CC1(C)C(=O)Nc2ccc(OC(F)(F)F)cc21 (configuration not stated)	-	?	-	-	?	-
COc1cc(/C=C/C(=O)Nc2cc(S(=O)(=O)N3CCOCC3)ccc2N2CCCC2)cc(OC)c1OC	-	?	-	-	?	-
CC(=O)c1ccc(NC(=O)c2ccc(CN3C(=O)CCn4nc(C)cc43)cc2)cc1	-	-	-	.	-	.
CC(C)N(C(=O)[C@H]1C[C@H](CC(=O)NCCC2=CCCCC2)C(=O)N2CCc3c([nH]c4cc(-c5ccco5)ccc34)[C@]12C)C(C)C	?	?	23.1µM	?	?	-
Cc1ccc(C(=O)CCS(=O)(=O)c2ccc(F)cc2)cc1	-	4.61µM	?	-	2.91µM	-
O=C1CC2(CCN(C(=O)c3c(F)cccc3F)CC2)Oc2ccccc21	?	-	-	-	-	-
COC(=O)C1CN(C(=O)COc2ccccc2)c2ccccc2O1 (configuration not stated)	-	-	-	-	-	-
Cc1ccccc1OCC(=O)Nc1ccccc1-c1ccccc1	-	-	-	-	6.5µM	-
CCC(Cn1nnc2ccccc2c1=O)NC(=O)Nc1ccc(C)cc1C (configuration not stated)	.	-	.	.	-	.
Nc1nonc1-c1nc2ccccc2n1Cc1ccc(Br)cc1	.	-	.	.	-	.
C/C(=C\C(=O)c1ccc(Cl)cc1)Nc1ccc(Br)cc1	-	-	-	-	-	-
CC(C)C[C@H]1CNC(=S)N1C[C@H]1CCCN1C[C@H](Cc1ccc(O)cc1)N1C[C@H](CC(C)C)N(CCc2ccccc2)C1=S	?	?	?	-	21µM	-
COc1ccc(CCN(C)CCCN2CC(c3ccccc3)CC2=O)cc1OC (configuration not stated)	?	-	-	-	-	-
O=C(c1ccc(OC2CCN(Cc3ccccc3C(F)(F)F)CC2)cc1)N1CCCCC1	16µM	?	?	?	?	-
COc1ccc(-c2nnc(Nc3nc4c(OC)cccc4s3)o2)cc1	?	5.2µM	?	?	18µM	?
Cc1ccc(C(=O)NC(=S)Nc2ccc(Oc3ccc(Cl)cc3)cc2)cc1	-	?	-	-	21µM	-
COCC(=O)N1CCC2(CCCN(C(=O)Nc3cccc(F)c3)C2)CC1	.	-	.	.	-	.
COc1ccc(N2CC(NS(=O)(=O)c3ccc(F)cc3)CC2=O)cc1 (configuration not stated)	-	-	-	-	-	-
CC(=O)c1cccc(NC(=O)COC(=O)c2ccccc2C)c1	-	-	-	-	-	-
CC(C)Cn1c(N)c(C(=O)COC(=O)c2cnc(Cl)c(Cl)c2)c(=O)n(C)c1=O	-	18µM	-	-	?	-
CSCc1cc(N(C)c2ccccc2)nc(-c2ccccn2)n1	-	2.9µM	-	-	4.6µM	-
CCCOC(=O)Nc1nc2ccccc2o1	-	?	-	-	?	-
SMILES	KB-V1 MDR tox	DT40 TDP1 CPT	KB-3-1 tox	HT1080 IDH1KD tx	TDP1 cell noCPT	HT1080NT lethal
COC(=O)c1ccccc1NC(=O)c1nc(S(=O)(=O)Cc2cccc(C)c2)ncc1Cl	.	2.9µM	.	.	2.6µM	.
CCCCn1c(N)c(N(CCOC)C(=O)CSCc2ccc(Cl)c(Cl)c2)c(=O)[nH]c1=O	-	-	-	-	?	-
CCCCNC(=O)C[C@@H]1C[C@@]2(C(=O)OCC)CCCC=C2N(CCC2=CCCCC2)C1=O	?	8.2µM	-	-	8.2µM	?
O[C@@H]1COC(Nc2ccc(N=Nc3ccccc3)cc2)C[C@@H]1O (some centres not stated)	-	-	-	-	-	-
CCN(CC)CCNc1ncnc2c1sc1nc(N3CCCC3)c3c(c12)CC(C)(C)OC3	-	?	-	18µM	?	16µM
O=C(NCCCc1nc2ccccc2n1Cc1ccccc1)C1CCCCC1	-	18µM	-	.	16µM	.
CCOC(=O)c1cc(S(=O)(=O)NCc2ccc(Cl)cc2)[nH]n1	-	-	-	.	-	.
CCS(=O)(=O)c1nc(S(=O)(=O)c2ccc(Cl)cc2)c(N2CCC(O)CC2)s1	-	-	-	-	-	-
CCCc1c(C(=O)N/N=C(\C)c2ccc(CC(C)C)cc2)nnn1-c1nonc1N	-	11.6µM	-	-	6.51µM	-
CC(C)Cn1c(N)c(C(=O)COC(=O)c2cc(C(F)(F)F)nc3ccccc23)c(=O)n(C)c1=O	?	8.2µM	-	-	18µM	-
CC(=O)N1CCN(C(=O)C(Cc2ccccc2)NC(=O)c2ccccc2)CC1 (configuration not stated)	-	-	-	-	-	-
CCN(CC)C(=S)SCC(=O)Nc1ccc(F)cc1	-	20.6µM	-	-	?	-
CN(C)c1ccc(CN(Cc2ccco2)C(=O)c2ccco2)cc1	?	?	-	-	?	-
CC(=O)c1cc2cccc(OC3(C)CCN(Cc4ccc5ccccc5c4)C3)c2o1 (configuration not stated)	-	18µM	-	?	?	-
O=C(COc1ccc(Cl)cc1)NCc1nnc(SCC(=O)Nc2ccc(F)cc2F)o1	-	13µM	-	-	-	-
CCC1=C(c2ccc(C)cc2)S(=O)(=O)N=C1N1CCC(C(=O)NCCc2ccc(Cl)cc2)CC1	-	13µM	14.6µM	.	10.3µM	.
COCCNC(=O)CCCn1c(=O)[nH]c2ccsc2c1=O	?	-	-	.	-	.
Cc1nnc(SC(C)C(=O)NC2CCCCC2)s1 (configuration not stated)	-	-	-	-	-	-
O=C(Nc1cccc(Oc2ccccc2)c1)C1Cc2c(-c3cccc(F)c3)ccnc2O1 (configuration not stated)	-	?	-	-	?	-
O=C(CN1C(=O)C2CCCCN2c2ccc(C(=O)N3CCCC3)cc21)NCc1cccc(F)c1 (configuration not stated)	-	-	-	.	-	.
CCCC(Oc1ccc(Br)cc1)c1nc2c3cc(OC)c(OC)cc3nc(=S)n2[nH]1 (configuration not stated)	?	?	?	-	?	-
